Data from PubChem BioAssay AID1159580 (chemical genetic matrix, 2015).
Out of some 5,500 compounds screened, about 2,000 (36%) were called active. Roughly 18% stayed inconclusive and do not appear here. Cut-off read from the data, not from the text of the source: active = normalized growth mostly below about 0.91 (no sharp cut-off); inconclusive = no clear call, values can overlap the other calls; inactive = mostly above about 0.92. The list shows a part of the results.

Assay: chemical genetic growth profiling, strain panel (AID 1159580);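 note: tested at 20 µM; growth read once vehicle control cultures reached saturation at 30 °C; 1 = growth at the plate median or of vehicle wells; lower values mean less growth of the strain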
Settings: growth OD

Measured: normalized growth

COc1cc(O)c2c(c1)C(=O)c1cc(C)cc(O)c1C2=O
active: S. cerevisiae deletion strains, locus YLR262C, strain YPT6 (second series), active compounds read low 0.845 | S. cerevisiae deletion strains, locus YML032C, strain rad52, active compounds read low 0.812 | S. cerevisiae deletion strains, locus YNL250W, strain rad50, active compounds read low 0.834 | S. cerevisiae deletion strains, locus YNL307C, strain MCK1, active compounds read low 0.862 | S. cerevisiae deletion strains, locus YOR069W, strain VPS5, active compounds read low 1.12 [resistant]
inactive: S. cerevisiae deletion strains, locus YJR075W, strain HOC1, active compounds read low 1 | S. cerevisiae deletion strains, locus YKL009W, strain mrt4, active compounds read low 0.921 | S. cerevisiae deletion strains, locus YKL068W, active compounds read low 1.01 | S. cerevisiae deletion strains, locus YKL085W, strain MDH1 (second series), active compounds read low 0.98 | S. cerevisiae deletion strains, locus YKL085W, strain MDH1, active compounds read low 0.98 | S. cerevisiae deletion strains, locus YKL160W, strain elf1, active compounds read low 0.997 | S. cerevisiae deletion strains, locus YKL190W, strain CNB1, active compounds read low 1.02 | S. cerevisiae deletion strains, locus YKR001C, strain vps1, active compounds read low 1.02 | S. cerevisiae deletion strains, locus YKR026C, strain gcn3, active compounds read low 0.997 | S. cerevisiae deletion strains, locus YKR091W, strain srl3, active compounds read low 0.981 | S. cerevisiae deletion strains, locus YLL001W, strain dnm1, active compounds read low 0.994 | S. cerevisiae deletion strains, locus YLL026W, active compounds read low 0.995 | S. cerevisiae deletion strains, locus YLL041C, strain sdh2, active compounds read low 0.988 | S. cerevisiae deletion strains, locus YLR027C, strain aat2, active compounds read low 0.986 | S. cerevisiae deletion strains, locus YLR039C, strain RIC1, active compounds read low 0.846 | S. cerevisiae deletion strains, locus YLR058C, strain SHM2, active compounds read low 1 | S. cerevisiae deletion strains, locus YLR102C, strain apc9, active compounds read low 0.997 | S. cerevisiae deletion strains, locus YLR113W, strain HOG1, active compounds read low 0.979 | S. cerevisiae deletion strains, locus YLR221C, strain rsa3, active compounds read low 0.995 | S. cerevisiae deletion strains, locus YLR258W, strain gsy2, active compounds read low 0.978 | S. cerevisiae deletion strains, locus YLR262C, strain YPT6, active compounds read low 0.884 | S. cerevisiae deletion strains, locus YLR268W, strain sec22, active compounds read low 0.924 | S. cerevisiae deletion strains, locus YLR320W, strain mms22, active compounds read low 0.962 | S. cerevisiae deletion strains, locus YLR330W, strain CHS5, active compounds read low 1.01 | S. cerevisiae deletion strains, locus YLR342W, strain FKS1 (second series), active compounds read low 1.02 | S. cerevisiae deletion strains, locus YLR342W, strain FKS1, active compounds read low 0.994 | S. cerevisiae deletion strains, locus YLR357W, strain rsc2, active compounds read low 0.945 | S. cerevisiae deletion strains, locus YLR370C, strain arc18, active compounds read low 0.986 | S. cerevisiae deletion strains, locus YLR371W, strain rom2, active compounds read low 1 | S. cerevisiae deletion strains, locus YLR384C, strain iki3, active compounds read low 0.977 | S. cerevisiae deletion strains, locus YLR418C, strain cdc73, active compounds read low 1 | S. cerevisiae deletion strains, locus YML016C, strain PPZ1, active compounds read low 1.01 | S. cerevisiae deletion strains, locus YML120C, strain ndi1, active compounds read low 1 | S. cerevisiae deletion strains, locus YML124C, strain tub3, active compounds read low 1 | S. cerevisiae deletion strains, locus YMR058W, strain fet3, active compounds read low 1.01 | S. cerevisiae deletion strains, locus YMR078C, strain ctf18, active compounds read low 0.982 | S. cerevisiae deletion strains, locus YMR125W, strain sto1, active compounds read low 0.995 | S. cerevisiae deletion strains, locus YMR129W, active compounds read low 0.992 | S. cerevisiae deletion strains, locus YMR205C, strain PFK2, active compounds read low 0.97 | S. cerevisiae deletion strains, locus YMR223W, strain ubp8, active compounds read low 0.974 | S. cerevisiae deletion strains, locus YMR231W, strain pep5, active compounds read low 0.979 | S. cerevisiae deletion strains, locus YMR263W, strain SAP30, active compounds read low 1.01 | S. cerevisiae deletion strains, locus YMR307W, strain GAS1, active compounds read low 0.931 | S. cerevisiae deletion strains, locus YNL067W, strain RPL9B, active compounds read low 0.989 | S. cerevisiae deletion strains, locus YNL071W, strain lat1, active compounds read low 0.998 | S. cerevisiae deletion strains, locus YNL128W, strain TEP1, active compounds read low 1.02 | S. cerevisiae deletion strains, locus YNL153C, strain GIM3, active compounds read low 1 | S. cerevisiae deletion strains, locus YNL183C, strain NPR1, active compounds read low 0.99 | S. cerevisiae deletion strains, locus YNL209W, strain ssb2, active compounds read low 0.985 | S. cerevisiae deletion strains, locus YNL233W, strain BNI4, active compounds read low 0.986 | S. cerevisiae deletion strains, locus YNL248C, strain rpa49, active compounds read low 0.987 | S. cerevisiae deletion strains, locus YNL271C, strain bni1, active compounds read low 0.996 | S. cerevisiae deletion strains, locus YNL298W, strain CLA4, active compounds read low 0.91 | S. cerevisiae deletion strains, locus YNL322C, strain KRE1 (second series), active compounds read low 0.974 | S. cerevisiae deletion strains, locus YNL322C, strain KRE1, active compounds read low 1.01 | S. cerevisiae deletion strains, locus YNR049C, strain mso1, active compounds read low 0.987 | S. cerevisiae deletion strains, locus YNR052C, strain pop2, active compounds read low 0.992 | S. cerevisiae deletion strains, locus YOL006C, strain TOP1, active compounds read low 0.775 | S. cerevisiae deletion strains, locus YOL012C, strain htz1 1.44 | S. cerevisiae deletion strains, locus YOL147C, strain pex11, active compounds read low 1.02 | S. cerevisiae deletion strains, locus YOR001W, strain rrp6, active compounds read low 1.01 | S. cerevisiae deletion strains, locus YOR061W, strain CKA2, active compounds read low 1 | S. cerevisiae deletion strains, locus YOR070C, strain gyp1, active compounds read low 0.979 | S. cerevisiae deletion strains, locus YOR080W, strain dia2, active compounds read low 0.978 | S. cerevisiae deletion strains, locus YOR083W, strain WHI5, active compounds read low 0.984 | S. cerevisiae deletion strains, locus YOR106W, strain vam3, active compounds read low 0.991 | S. cerevisiae deletion strains, locus YOR136W, strain idh2, active compounds read low 0.997 | S. cerevisiae deletion strains, locus YOR144C, strain elg1, active compounds read low 1 | S. cerevisiae deletion strains, locus YOR184W, strain ser1, active compounds read low 0.971 | S. cerevisiae deletion strains, locus YOR231W, strain MKK1, active compounds read low 1.02 | S. cerevisiae deletion strains, locus YOR265W, strain rbl2, active compounds read low 0.983 | S. cerevisiae deletion strains, locus YOR270C, strain vph1, active compounds read low 0.978 | S. cerevisiae deletion strains, locus YOR290C, strain snf2, active compounds read low 0.93 | S. cerevisiae deletion strains, locus YOR316C, strain cot1, active compounds read low 1 | S. cerevisiae deletion strains, locus YPL051W, strain arl3, active compounds read low 0.939 | S. cerevisiae deletion strains, locus YPL055C, strain LGE1, active compounds read low 0.999 | S. cerevisiae deletion strains, locus YPL078C, strain atp4, active compounds read low 1 | S. cerevisiae deletion strains, locus YPL106C, strain sse1, active compounds read low 0.973 | S. cerevisiae deletion strains, locus YPL240C, strain hsp82, active compounds read low 0.98 | S. cerevisiae deletion strains, locus YPL256C, strain CLN2, active compounds read low 1.03 | S. cerevisiae deletion strains, locus YPR119W, strain clb2, active compounds read low 0.984 | S. cerevisiae deletion strains, locus YPR141C, strain kar3, active compounds read low 1.01 | S. cerevisiae deletion strains, locus YPR163C, strain tif3, active compounds read low 0.949 | S. cerevisiae deletion strains, locus YPR167C, strain met16, active compounds read low 0.999 | S. cerevisiae deletion strains, strain wtn01, active compounds read low 0.995 | S. cerevisiae strains, strain wild type, active compounds read low 1.01
